# Screening results: PubChem, several laboratories
# FBA Mtb inh: Mtb FBA enzyme inhibitors, primary screen, biochemical, fluorescence, strain H37Rv. Fructose-bisphosphate aldolase (Mycobacterium tuberculosis (strain ATCC 25618 / H37Rv)), …. purified M. tuberculosis FBA, fluorescence read-out. inhibition, % at 1 µM. hit rate 2.3% among 360,000; in the data active means inhibition above about 27%
# Target sequence (P9WQA3 whole entry, looked up): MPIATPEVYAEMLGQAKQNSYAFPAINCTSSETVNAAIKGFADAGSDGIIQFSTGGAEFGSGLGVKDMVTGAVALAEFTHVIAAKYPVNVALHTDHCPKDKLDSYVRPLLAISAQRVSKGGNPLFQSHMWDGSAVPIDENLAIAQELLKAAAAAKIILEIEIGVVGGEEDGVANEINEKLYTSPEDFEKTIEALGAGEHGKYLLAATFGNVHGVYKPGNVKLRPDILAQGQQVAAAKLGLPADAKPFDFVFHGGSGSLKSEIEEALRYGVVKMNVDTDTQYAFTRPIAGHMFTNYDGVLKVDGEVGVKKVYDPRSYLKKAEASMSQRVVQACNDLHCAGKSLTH
# CCHF vOTU inh: CCHFV vOTU protease inhibitors, primary screen, biochemical, Pep-AMC substrate, fluorescence; inhibition, % at 11.5 µM; hit rate 0.55% among 370,000; AID 651958, 2012
# BH1578 lux ind: inducers of Vibrio cholerae quorum light production without autoinducers, primary screen, BH1578 luxS cqsA deficient, single point; V. cholerae BH1578 lux reporter, luminescence, 6 h; activation, % at 18.7 µM; hit rate 0.16% among 350,000; in the data active means activation mostly above about 9.7%, no sharp cut-off
# GDH-TPI counter: GDH-TPI coupling enzyme inhibitors, primary screen, artefact control for M. tuberculosis FBA inhibitor project, biochemical, absorbance, full deck | GDH-TPI coupled enzyme counterscreen, NADH absorbance | inhibition, % at 4.8 µM | hit rate 1.2% among 360,000 | AID 588335, 2011
# Hits are given with their value; n = inactive; x = no result given; + = active, no number. This is a sample that favours compounds with a hit; in the whole collection about 3.9% have one here. Unless noted, no stated cut-off is given here; in the data, active means inhibition above about 30%; inactive means the rest.
SMILES,FBA Mtb inh,CCHF vOTU inh,BH1578 lux ind,GDH-TPI counter
Cc1cccc(NC(=O)CN(C)C(=O)C2CC2)c1C,n,n,n,n
CCOc1ccc(-n2c([S-])c(C(=O)Nc3ccc(S(=O)(=O)N4CCOCC4)cc3)[n+]3cc(C(N)=O)ccc23)cc1,n,n,n,39
Cc1c(Cc2ccccc2)c(=O)oc2c(C)c(OCC(=O)NCc3ccccn3)ccc12,n,n,n,n
Cc1cc(C)c[n+](-c2[nH]c(=O)sc2/C=N/N=C(\[O-])c2cccnc2)c1,n,n,n,34.8
CCCCn1c(-c2ccc(Cl)cc2)nc2c(=O)n(C)c(=O)[nH]c21,n,n,n,n
COc1ccc(C(CNC(=O)C2CC(=O)N(Cc3ccc(C)cc3)C2)N(C)C)cc1 (centres undefined),n,n,n,n
Cc1ccc(C(=O)c2oc3ccccc3c2NC(=O)c2cc(-c3ccccc3O)n[nH]2)cc1,n,n,n,n
Cn1c(C(=O)NC2CCCCC2)cc2c(=O)n3ccccc3nc21,113.8,n,n,n
Cc1nc(-c2ccccc2)sc1-c1ccnn1C,124,n,n,n
CCCS(=O)(=O)c1ccc(COC(=O)c2cccc(NC(=O)C(C)C)c2)cc1,n,n,n,n
COc1ccc(/C=C/C(=O)Nc2nc(N)n(-c3ccccc3)n2)cc1,n,n,n,33.5
O=C(CCN1C(=O)C2C3C=CC(C3)C2C1=O)NC1CCCc2ccccc21 (centres undefined),n,n,66.5,n
CN1C(=O)C2C(c3ccc(N(C)C)cc3)=NN(Cc3ccccc3)C2C1=O (centres undefined),n,n,n,43.9
COc1ccc(CNC(=S)Nc2ccc3nc(N4CCN(C)CC4)cc(C)c3c2)cc1,n,n,n,n
C/C(=N\N=C(/N)SC1CC(=O)N(c2cccc(Cl)c2)C1=O)c1cccs1 (centres undefined),n,n,n,40
COc1ccc(/C=N/Nc2nc3ccccc3c(=O)n2-c2ccccc2)cc1OC,n,n,n,60.3
COc1cccc(C=C2SC(=S)NC2=O)c1,n,n,n,31
O=C(Nc1ccc(Oc2ccc(NC(=O)Nc3ccc([N+](=O)[O-])cc3)cc2)cc1)Nc1ccc([N+](=O)[O-])cc1,n,n,n,n
Cc1cc(-c2ccc(/C=N/n3cnnc3)o2)c(C)c([N+](=O)[O-])c1,n,n,n,n
N#Cc1nc(-c2ccc(Cl)cc2)oc1N1CCCCC1,+,n,n,n
CN1/C(=C\C=N\NC(=O)c2cccnc2)C(C)(C)c2ccccc21,n,n,n,n
Cc1nn(-c2ccccc2)c(C)c1N,n,n,n,n
O=C(c1ccc(Cl)c(Cl)c1)N1CCC(=O)N(C(COCc2cccc(C(F)(F)F)c2)Cc2ccccc2)CC1 (centres undefined),73,n,n,n
COc1cc2c(cc1OC)-c1cc(Nc3ccccc3C)nc(=O)n1CC2,n,n,n,n
COc1cc(-c2cc3nc4ccccc4n3c(N)c2C#N)cc(OC)c1OC,+,n,n,n
SMILES,FBA Mtb inh,CCHF vOTU inh,BH1578 lux ind,GDH-TPI counter
O=C(CSc1ccsc1[N+](=O)[O-])NCCc1ccccc1,+,n,n,n
Cc1cccc(S(=O)(=O)Nc2cccc3c2C(=O)c2ccccc2-3)c1,n,n,n,n
COc1cc(/C=N/N=C2/SCC(=O)N2c2ccc(O)cc2)ccc1O,n,n,n,n
O=[N+]([O-])c1ccc(N2CCN(c3ccc(F)cc3)CC2)cc1,n,n,n,n
CCc1ccccc1NC(=O)NNC(=O)c1ccc2ccccc2c1O,n,n,n,n
O=C(/C=C/Nc1cccc(C(F)(F)F)c1)c1ccc(Oc2ncccn2)cc1,n,n,n,32.5
COc1cccc(-c2nnc(Nc3nc4c(F)cccc4s3)o2)c1,134,n,n,59
Cc1nc2ccccc2c(=O)n1NC(=O)c1ccc(Cl)c(Cl)c1,n,n,327.8,n
NS(=O)(=O)c1ccc(CNC(=O)c2cc(S(=O)(=O)N3CCOCC3)c(Cl)cc2Cl)cc1,n,n,n,n
COc1cc(/C=C(\C#N)C(=O)c2ccc(O)c(O)c2)cc(I)c1O,n,n,n,54.6
Cc1ccc(C(=O)N=c2sccn2C)o1,n,n,n,32.9
CN(C)S(=O)(=O)c1ccc2nc(NC(=O)c3cccnc3)sc2c1,n,n,n,36.1
COc1ccc(Cc2[nH]n3c(=O)cc(C(C)C)nc3c2-c2ccccc2)cc1,n,n,n,n
Fc1ccc(CNCCC(Cc2ccccc2)c2ccco2)cc1 (centres undefined),n,n,n,n
COc1ccc(C(c2c(C)n(C)n(-c3ccccc3)c2=O)c2c(C)n(C)n(-c3ccccc3)c2=O)cc1OC,n,n,n,n
O=c1oc2ccccc2cc1-c1nc(-c2cccs2)cs1,n,n,n,n
Nc1ccccc1-c1n[nH]c(=S)s1,61,x,n,n
CCOC(=O)c1cc2c(=O)n3ccccc3nc2n(CC(C)C)c1=NC(=O)c1ccco1,135,n,n,n
Cc1nn(CCC(N)=O)c2nc(-c3cccs3)cc(C(F)(F)F)c12,153,n,n,31
O=C(COC(=O)C1CCN(S(=O)(=O)c2cccs2)CC1)NCc1ccc(F)cc1,n,n,n,n
O=C(Nc1ccc(C(=O)O)cc1)Nc1cccc2ccccc12,n,n,n,n
CCC(=O)c1ccc(OCc2ccccc2)c(OC)c1,n,n,n,n
CCC1CCc2c(sc3ncnc(N4CCOCC4)c23)C1 (centres undefined),120,n,n,n
O=C1N/C(=C/c2ccco2)C(=O)N1Cc1ccccc1F,n,n,n,33.1
CCN(C(=O)CN1CCN(c2cccc(Cl)c2)CC1)c1c(N)n(Cc2ccccc2)c(=O)[nH]c1=O,n,n,n,n
SMILES,FBA Mtb inh,CCHF vOTU inh,BH1578 lux ind,GDH-TPI counter
Cc1ccc(Sc2nc3ccc(C)cn3c(=O)c2/C=N/O)cc1,n,n,n,n
O=[N+]([O-])c1ccc(Cl)c(-c2ccc(/C=N/n3cnnc3)o2)c1,n,n,n,52.5
CCOc1ccc(C2=CS/C(=C(\C#N)c3nnc4n3CCCCC4)N2CC)cc1,n,n,n,32
O=C1OC(c2ccccc2)=N/C1=C\C=C\c1ccco1,n,n,n,n
CCCCOC(=O)/C(=C/C=C/c1ccccc1)NC(=O)c1ccccc1,n,n,n,n
C/C(=N\Nc1ncc(Cl)cc1Cl)c1ccc(C#N)cc1,n,n,n,46.3
C=C(C)c1cccc(C(C)(C)NC(=O)N2CCN(CC)CC2)c1,n,n,n,n
O=C(CCc1ccccc1)NNC(=O)Nc1cccc(Cl)c1,n,n,n,n
COc1cc2cc(C(=O)Nc3ccc4c(c3)OCCO4)[nH]c2cc1OC,n,n,n,36
N=C1/C(=C\c2ccc(SCc3ccccc3)o2)C(=O)N=C2SC(CC(=O)N3CCOCC3)=NN12,n,n,n,39.0
O=C(NCc1ccccn1)c1cc(-c2ccc(Cl)cc2)nc2ccccc12,n,n,n,n
COCCn1c(=NC(=O)c2cccs2)sc2cc(NC(C)=O)ccc21,n,n,n,45
CC(C)CCN(CCC(C)C)C(=O)Cc1c(O)c2ccccc2[nH]c1=O,n,n,n,n
Cc1ccc(S(=O)(=O)NCCC(=O)Oc2ccc3ccc(=O)oc3c2)cc1,+,n,n,n
